These results are taken from PubChem BioAssay (NCI).

The panel holds about 83,000 compounds, 20% with a hit somewhere; the sample as a whole holds those more often.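 Cell lines were cultured in 96-well plates, exposed to a single compound concentration, and assessed for percent growth 48 hours later.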 A number with no mark means an inactive call. Activity calls are given as the source filed them. Rule for the calls: active = growth percent below 10; inactive = the rest.

What all share (assay): NCI-60 one-dose screen, 48 h (100 = growth as untreated, 0 = no growth, -100 = all killed)
Common to all, as to conditions: 10 µM unless noted

Assay [1] deals with HCT-15 colon.
In assay [2] the test system is HT29 colon.
For assay [3], the system named is SNB-19 CNS.
Assay [4] concerns U251 CNS.
Assay [5] deals with PC-3 prostate.
Assay [6] deals with SK-MEL-5 melanoma.
For assay [7], the system named is UACC-62 melanoma.
Assay [8] concerns LOX IMVI melanoma.
Assay [9] deals with SK-MEL-28 melanoma.
Assay [10] relates to SK-MEL-2 melanoma.
Assay [11] has as its system EKVX NSCLC.
Assay [12] relates to SN12C renal.
For assay [13], the system named is UO-31 renal.
Assay [14] has as its system TK-10 renal.
Assay [15] relates to CAKI-1 renal.
In assay [16] the test system is CCRF-CEM leukemia.
Assay [17] deals with MOLT-4 leukemia.
The subject of assay [18] is ACHN renal.
The subject of assay [19] is A498 renal.

For the compound `N/C(=N\S(=O)(=O)c1ccccc1)Nc1nc2ccccc2s1`, the growth was 104% in [1]; 92.1% in assay [2]; 99% in assay [3]; 96.7% in assay [4]; 83.9% in assay [5]; 90.5% in [6]. Moreover, the growth in assay [7] was 76.6%; in assay [8] it was 97.5%; in assay [9], 109%; in assay [10], 93.1%; in [11], 86.9%; in [12], 86.1%. For the same compound, the growth in assay [13] was 74.2%; in assay [14], 108%; in assay [15], 89.3%; in assay [16] it was 109%; in assay [17], 99.4%.
Consider `COc1cc(/C=C/C(=O)N2CCN(C(=O)/C=C/c3cc(OC)c(OC)c(OC)c3)CC2)cc(OC)c1OC`, for which the growth is 113% in assay [1]; 109% in assay [2]; 105% in assay [3]; 103% in [4]; 102% in assay [5]; 104% in [6]. The growth is 89.1% in [7]; 101% in assay [8]; 105% in assay [9]; 110% in [10]; 114% in assay [11]; 102% in assay [12]. The growth was 88.5% in [13]; 121% in assay [14]; 106% in assay [18]; 119% in assay [15]; 98.6% in assay [16]; 95.9% in assay [17].
As to `CCNc1nc(S(=O)(=O)CC)nc2ccccc12`, the growth in [1] is 92.3%; in [2], 95.5%; in [3] it was 103%; in assay [4] it was 101%; in assay [5], 96.8%; in assay [6], 90.8%. Further, the growth is 90.8% in assay [7]; 101% in [8]; 108% in [9]; 94.6% in assay [10]; 95% in assay [11]; 101% in [12]. In addition, the growth was 82.4% in assay [13]; 112% in assay [14]; 72.8% in assay [15]; 113% in assay [19]; 86.6% in [16]; 91% in [17].
`C=C1CCC2C(C)(CO)C(O)CCC2(C)C1C/C=C1/C(=O)OCC1O/C=C/c1ccccc1` (stereo not drawn): the growth in assay [1] was 57.8%; in assay [2] it was 56.6%; in [3], 95.3%; in assay [4], 83.8%; in [5], 58.6%; in [6], 82.1%. Besides, the growth in [7] was 65.2%; in [8], 36.8%; in assay [9], 93.3%; in assay [10], 72.7%; in assay [11], 103%; in [12], 73.8%. Moreover, the growth in assay [13] is 69.1%; in assay [14], 119%; in assay [18], 87.2%; in assay [15] it was 77.1%; in assay [16], 10.7%; in [17], 21.2%.
As for `Oc1ccc2cc(Br)ccc2c1-c1c(O)ccc2cc(Br)ccc12`, the growth in assay [1] is 67.7%; in assay [2], 11.2%; in assay [3], 78.3%; in assay [4] it was 65%; in assay [5] it was 42.1%; in [6], 72.8%. Also, the growth in assay [7] is 61.4%; in [8], 61.8%; in assay [9], 65.5%; in assay [10], 74.9%; in [11] it was 57.6%; in assay [12], 60.7%. For the same compound, the growth in assay [13] is 24.3%; in assay [14], 52%; in assay [15], 40.2%; in assay [16] it was 45%; in assay [17], 40.2%.
On to `CC(C)c1ccc2occ(C=C3C(=O)NC(=O)NC3=O)c(=O)c2c1`, for which the growth in assay [1] was 85.8%; in [2], 94.7%; in assay [3] it was 81%; in assay [4], 74.3%; in assay [5], 92%; in [6], 97.3%. In addition, the growth was 82.1% in assay [7]; 87.4% in [8]; 99.8% in assay [9]; 93.5% in assay [10]; 117% in assay [11]; 91.5% in [12]. In addition, the growth was 86.6% in assay [13]; 84.6% in assay [14]; 104% in [18]; 103% in assay [15]; 77.8% in assay [16]; 66.8% in [17].
With `CCCN=C1NC(=O)/C(=C/c2nc(-c3ccc(OC)cc3)n3ccccc23)S1`, the growth is 84.8% in assay [1]; 99.3% in assay [2]; 80.8% in assay [3]; 52.9% in assay [4]; 85.9% in assay [5]; 64.9% in [6]. Moreover, the growth in [7] is 93.1%; in assay [8] it was 52.7%; in assay [9], 111%; in assay [10] it was 95.2%; in assay [11], 115%; in [12], 83.8%. The growth is 91.8% in [13]; 91.1% in assay [14]; 123% in assay [15]; 103% in assay [19]; 84.9% in assay [16]; 76.5% in assay [17].
As to `CCCCCCCCCCCCNC(=O)[C@H]1CSC(c2cc(Br)cs2)N1` (stereo partly drawn), the growth in assay [1] was 3.37% (active); in assay [2], 0.836% (active); in assay [3], 74.5%; in [4] it was -52.6% (active); in [5], -35% (active); in assay [6], 53.4%. In addition, the growth is -84.5% (active) in assay [7]; -86.4% (active) in assay [8]; -82% (active) in [9]; -58.7% (active) in [10]; -64% (active) in [11]; -53.5% (active) in [12]. In addition, the growth in assay [13] was -76% (active); in assay [14], -80.1% (active); in assay [18], 14.3%; in assay [15] it was 77.9%; in assay [16], -42.1% (active); in assay [17], -59.8% (active).
Turning to `Cc1ccc(CSC(=N)N)cc1C`, the growth was 116% in assay [1]; 104% in assay [2]; 98.7% in assay [3]; 111% in assay [4]; 87.7% in assay [5]; 105% in assay [6]. In addition, the growth in [7] was 97.8%; in [8] it was 91.9%; in assay [9], 111%; in [10], 125%; in assay [11] it was 100%; in assay [12], 104%. In addition, the growth in assay [13] is 87.7%; in [14], 102%; in [15], 93.4%; in [19], 103%.
